In paper PMC12431657, “Discovery and mechanistic insights of dibenzoylmethane as a broad spectrum inhibitor of coronavirus” (PLOS Pathogens, 2025):
Like-named read-outs stand apart in the source and are kept apart here. Screen size: about 3,300 compounds; about 60 (2%) showed an effect of 50% or more. The sample holds strong results, similar compounds and a random draw of the others, so the mix is not that of the screen.

Tested on: HCoV-OC43
Design: species or system RD; HTS, protection from HCoV-OC43 induced cell death, luminescent cell viability (CellCounting-Lite 2.0), inhibition rate
Settings: 24 h post infection, 1 h compound pre-incubation, 10 µM, inhibitor

Compound	OC43 Inhibition rate [%]	OC43 Inhibition rate (OC43 Inhibition rate, 24 h) [%]
C[C@H](CCC(=O)NCCS(=O)(=O)O)[C@H]1CC[C@H]2[C@@H]3C[C@H](O)[C@@H]4C[C@H](O)CC[C@]4(C)[C@H]3CC[C@]12C [Taurohyodeoxycholic acid]	-1.1	–
COc1cccc(O)c1C(=O)O [2-Hydroxy-6-methoxybenzoic acid]	0	–
CCCCCCC/C=C\C(=O)O [(Z)-2-Decenoic acid]	29.5	–
CC(C)=CCC1C(=O)C(C(=O)CC(C)C)=C(O)C(O)(CC=C(C)C)C1=O (centres unmarked) [Humulone]	-1	–
Oc1ccc(O)c(O)c1 [1,2,4-Trihydroxybenzene]	-0.2	–
COc1c2c(cc3oc(C)cc(=O)c13)OC(C(C)(C)O[C@@H]1O[C@H](CO)[C@@H](O)[C@H](O)[C@H]1O)C2 (some centres unmarked) [5-O-Methylvisammioside]	0.3	–
COc1cc(O)ccc1/C=C/C(=O)c1ccc(O)cc1 [Echinatin]	46.1	–
COc1c(/C=C/C(=O)c2ccc(O)cc2)ccc(O)c1O [Licochalcone B]	45.6	–
C=C(C)[C@H](C)c1cc(/C=C/C(=O)c2ccc(O)cc2)c(OC)cc1O [Licochalcone E]	55.6	–
O=C1C[C@@H](c2ccc(O[C@@H]3O[C@H](CO)[C@@H](O)[C@H](O)[C@H]3O)cc2)Oc2cc(O[C@@H]3OC[C@](O)(CO)[C@H]3O)ccc21 [Liguiritigenin-7-O-D-apiosyl-4'-O-D-glucoside]	1.2	–
CCC(O)C(=O)O (centres unmarked) [Sodium 2-hydroxybutanoate]	-6	–
C[C@@H]1CC[C@]2(C(=O)O[C@@H]3O[C@H](CO)[C@@H](O)[C@H](O)[C@H]3O)CC[C@]3(C)C(=CC[C@@H]4[C@@]5(C)C[C@@H](O)[C@H](O)C(C)(C)[C@@H]5CC[C@]43C)[C@@H]2[C@]1(C)O [Rosamultin]	1	–
CC(C)=C[C@@H]1CO[C@]23C[C@]4(CO2)[C@H](CC[C@@H]2[C@@]5(C)CC[C@H](O[C@@H]6OC[C@H](O)[C@H](O[C@@H]7O[C@H](COS(=O)(=O)O)[C@@H](O)[C@H](O)[C@H]7O)[C@H]6O[C@@H]6O[C@@H](CO)[C@H](O)[C@H]6O)C(C)(C)[C@@H]5CC[C@]24C)[C@H]3[C@@]1(C)O [Bacopaside I]	0.8	–
O=C1NCN(c2ccccc2)C12CCN(CCCOc1ccc(F)cc1)CC2 [Spiramide]	69.6	–
CC(=O)O[C@]12CCC(C(=O)O)=CC[C@]13CC[C@H]2[C@@](C)(/C=C/C=C(\C)C(=O)O)OC3=O [Pseudolaric Acid C2]	3.3	–
Cn1cncc1C[C@H](N)C(=O)O [3-Methyl-L-histidine]	-5.7	–
CC[C@@H](C)O [(R)-(-)-2-Butanol]	0.1	–
CC(=O)N[C@@H](CCCCN)C(=O)O [Acetyl-L-lysine]	-0.1	–
COc1cc2c(cc1OC)[C@@H](Cc1ccc(O)c(Oc3cc4c(cc3OC)CCN(C)[C@@H]4Cc3ccc(O)cc3)c1)N(C)CC2 [Liensinine]	–	54.6
COc1cc2c(cc1OC)[C@@H](Cc1ccc(O)c(Oc3cc4c(cc3OC)CCN(C)[C@@H]4Cc3ccc(O)cc3)c1)N(C)CC2 [Liensinine (perchlorate)]	–	0.4
COc1cc2c(cc1OC)[C@@H](Cc1ccc(O)c(Oc3cc4c(cc3OC)CCN(C)[C@@H]4Cc3ccc(O)cc3)c1)N(C)CC2 [Liensinine (Diperchlorate)]	–	24.8
CCCCCCCC/C=C/CCCCCCCC(=O)O [Elaidic acid]	-0.4	–
O=C(/C=C/c1ccc(O)c(O)c1)O[C@@H]1[C@H](O)C[C@@](O)(C(=O)O)C[C@H]1OC(=O)/C=C/c1ccc(O)c(O)c1 [4,5-Dicaffeoylquinic acid]	-0.7	–
C=C1[C@H](OC(=O)/C=C(\C)CC)C[C@@H](C(C)C)[C@@H]2[C@@H]([C@@H](C)OC(C)=O)C(=O)C[C@@H]12 [Tussilagone]	60.7	–
O=C(/C=C/C=C/c1ccccc1)CCc1ccccc1 [Alnustone]	1.1	–
C[C@@H]1O[C@@H](Oc2cc(O)c3c(=O)c(O)c(-c4ccc(O)cc4)oc3c2O)[C@H](O)[C@H](O)[C@H]1O [Rhodionin]	0.2	–
CCCCCCCCCCCCCCCCCCCCCCCCCCCC(=O)O [Octacosanoic acid]	-0.6	–

Compound	OC43 Inhibition rate [%]	OC43 Inhibition rate (OC43 Inhibition rate, 24 h) [%]
C[C@@H]1O[C@H]2O[C@H]3[C@@H](OC[C@H](O)[C@@H]3O)OC(=O)[C@]34CCC(C)(C)C[C@H]3C3=CC[C@@H]5[C@@]6(C)C[C@H](O)[C@H](O[C@@H]7O[C@H](CO)[C@@H](O)[C@H](O)[C@H]7O[C@@H]7OC[C@H](OC(=O)C[C@](C)(O)CC(=O)O[C@@H]1[C@@H](O[C@@H]1OC[C@@H](O)[C@H](O)[C@H]1O)[C@H]2O)[C@H](O)[C@H]7O)[C@@](C)(CO)[C@@H]6CC[C@@]5(C)[C@]3(C)C[C@H]4O [Tubeimoside II]	-2.8	–
C[C@@H]1O[C@@H](O[C@H]2[C@H](O[C@H]3CC[C@@]4(C)[C@@H](CC[C@]5(C)[C@@H]4CC=C4[C@@H]6CC(C)(C)CC[C@]6(C(=O)O[C@@H]6O[C@H](CO[C@@H]7O[C@H](CO)[C@@H](O)[C@H](O)[C@H]7O)[C@@H](O)[C@H](O)[C@H]6O)CC[C@]45C)[C@]3(C)CO)OC[C@H](O)[C@@H]2O)[C@H](O)[C@H](O[C@@H]2O[C@H](CO)[C@@H](O)[C@H](O)[C@H]2O)[C@H]1O [Macranthoidin A]	-0.3	–
C[C@@H]1O[C@@H](O[C@H]2[C@H](OC(=O)[C@]34CCC(C)(C)C[C@H]3C3=CC[C@@H]5[C@@]6(C)C[C@H](O)[C@@H]7O[C@@H]8O[C@H](CO)[C@@H](O)[C@H](O)[C@H]8O[C@@H]8OC[C@H](O)[C@H](O)[C@H]8OC(=O)C[C@@](C)(O)CC(=O)OC[C@@]7(C)[C@@H]6CC[C@@]5(C)[C@]3(C)CC4)OC[C@H](O)[C@@H]2O)[C@H](O)[C@H](O[C@@H]2OC[C@@H](O)[C@H](O)[C@H]2O)[C@H]1O [Tubeimoside I]	57.2	–
CC1(C)CC[C@]2(C(=O)O)CC[C@]3(C)C(=CC[C@@H]4[C@@]5(C)CC[C@H](O[C@@H]6O[C@H](C(=O)O)[C@@H](O)[C@H](O[C@@H]7OC[C@@H](O)[C@H](O)[C@H]7O[C@@H]7O[C@H](CO)[C@@H](O)[C@H](O)[C@H]7O)[C@H]6O)C(C)(C)[C@@H]5CC[C@]43C)[C@@H]2C1 [Oleanolic acid-3-O-glucosyl(1-2)xylyl(1-3)glucosiduronic acid]	-0.1	–
CC(=O)c1ccc2ccccc2c1 [2-Acetonaphthone]	-1.5	–
c1cncnc1 [Pyrimidine]	-0.5	–
Nc1nc(O)c2[nH]nnc2n1 [8-Azaguanine]	54.4	–
C/C=C/C=C/C(=O)O [Potassium sorbate]	–	1.3
C=C1CCC2(C(C)C)CC12 (centres unmarked) [Sabinene]	-0.5	–
C[C@@H](O)CC(=O)O [(R)-3-Hydroxybutanoic acid]	–	-0.8
C[C@]12CC[C@H]3[C@@H](CC=C4C[C@@H](O)CC[C@@]43C)[C@@H]1CC[C@@H]2C(=O)CO [21-Hydroxypregnenolone]	-0.2	–
C[C@H]1[C@H]2CC[C@H]3[C@@H]4CC=C5C[C@@H](N(C)C)CC[C@]5(C)[C@H]4CC[C@]23CN1C [Conessine]	52.4	–
CC(=O)[C@H]1CC[C@H]2[C@@H]3CC=C4C[C@@H](O)CC[C@]4(C)[C@H]3CC[C@]12C [Pregnenolone]	1.3	–
CC1(C)CC[C@]2(C(=O)O)CC[C@]3(C)C(=CC[C@@H]4[C@@]5(C)CC[C@@H](O)C(C)(C)[C@@H]5CC[C@]43C)[C@@H]2C1 [3-Epioleanolic acid]	-0.6	–
OC1OC[C@@H](O)[C@H](O)[C@@H]1O (stereo partly drawn) [D-Lyxose]	-0.4	–
C=C1C(=O)[C@@]23[C@H](O)C[C@@H]4C(C)(C)CC[C@H](O)[C@@]4(CO)[C@@H]2CC[C@@H]1[C@H]3O [Kamebakaurin]	-2.9	–
C=C1C(=O)[C@]23[C@H](O)[C@H]1CC[C@H]2[C@@]12CO[C@]3(O)[C@@H](O)[C@@H]1C(C)(C)CC[C@@H]2O [Oridonin]	17.2	–
C=C1C(=O)[C@@]23[C@@H]4OC5O[C@@]2(O)[C@@H](O)[C@@H]2C(C)(C)CC[C@@H](O)[C@]52[C@@H]3CC[C@@H]14 [ponicidin]	75.9	–
CC(C)(CC(=O)O)CC(=O)O [3,3-Dimethylglutaric acid]	-0.3	–
C/C=C(\C)C(=O)OC1c2c(ccc3ccc(=O)oc23)OC(C)(C)C1OC(=O)/C(C)=C/C (centres unmarked) [Praeruptorin B]	7.3	–
C/C=C(/C)C(=O)O[C@@H]1c2c(ccc3ccc(=O)oc23)OC(C)(C)[C@@H]1OC(=O)/C(C)=C\C [(-)-Anomalin]	32.9	–
C/C=C(/C)C(=O)OC(C)(C)[C@@H]1Cc2c(ccc3ccc(=O)oc23)O1 [Columbianadin, columbianadin]	107.6	–
Nc1ccccc1C(=O)C[C@@H](N)C(=O)O [D-Kynurenine]	-6.1	–
CCCCCCCC/C=C\CCCCCCCC(=O)NCc1ccccc1 [N-Benzyloleamide]	56.9	–
CCCCC/C=C\C/C=C\CCCCCCCC(=O)NCc1ccccc1 [N-Benzyllinoleamide]	40	–
CCCCCCCCCCCCCCCCCC(=O)NCc1ccccc1 [N-Benzyloctadecanamide]	-0.1	–
